According to the supplement of paper PMC4466140:

Legend:
Test in all cases: SPOT peptide array binding signal intensity (averaged, normalized) (arbitrary units (background-subtracted, floor 0; scale differs between SH3 domains)); higher = stronger binding of the SH3 domain to the peptide
CaNbp2 = molecular target: CaNbp2
Procedure, shortened: (§1)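 SH3 domains from four yeast species were expressed as GST fusions in E. coli BL21(DE3) and purified on glutathione Sepharose. Each was incubated at 10 μg/ml overnight at 4°C in TBS-based blocking buffer on cellulose membranes bearing synthetic 15-mer peptides, in which serines replaced cysteines. Bound protein was detected with anti-GST antibody, an HRP anti-mouse secondary and luminol, then imaged and quantified with Genespotter. The binding signal is the normalized, background-subtracted spot intensity averaged over replicates, in arbitrary units that are not the same from one domain to another.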

CaRvs167 = molecular target: CaRvs167
Procedure, shortened: as §1

CaRvs167-3 = molecular target: CaRvs167-3
Procedure, shortened: as §1

CaSho1 = molecular target: CaSho1
Procedure, shortened: as §1

CaSla1-D1-D2 = molecular target: CaSla1-D1-D2
Procedure, shortened: as §1

CaSla1-D3 = molecular target: CaSla1-D3
Procedure, shortened: as §1

ScAbp1 = molecular target: ScAbp1
Procedure, shortened: as §1

ScBbc1 = molecular target: ScBbc1
Procedure, shortened: as §1

ScBem1-D1 = molecular target: ScBem1-D1
Procedure, shortened: as §1

ScBzz1-D1 = molecular target: ScBzz1-D1
Procedure, shortened: as §1

ScBzz1-D2 = molecular target: ScBzz1-D2
Procedure, shortened: as §1

ScCyk3 = molecular target: ScCyk3
Procedure, shortened: as §1

ScFus1 = molecular target: ScFus1
Procedure, shortened: as §1

ScHof1 = molecular target: ScHof1
Procedure, shortened: as §1

ScHse1 = molecular target: ScHse1
Procedure, shortened: as §1

ScLsb1 = molecular target: ScLsb1
Procedure, shortened: as §1

ScLsb2 = molecular target: ScLsb2
Procedure, shortened: as §1

ScLsb3 = molecular target: ScLsb3
Procedure, shortened: as §1

ScLsb4 = molecular target: ScLsb4
Procedure, shortened: as §1

ScMyo3 = molecular target: ScMyo3
Procedure, shortened: as §1

ScMyo5 = molecular target: ScMyo5
Procedure, shortened: as §1

ScNbp2 = molecular target: ScNbp2
Procedure, shortened: as §1

ScPex13 = molecular target: ScPex13
Procedure, shortened: as §1

ScRvs167 = molecular target: ScRvs167
Procedure, shortened: as §1

ScSho1 = molecular target: ScSho1
Procedure, shortened: as §1

ScSla1-D1-D2 = molecular target: ScSla1-D1-D2
Procedure, shortened: as §1

ScSla1-D3 = molecular target: ScSla1-D3
Procedure, shortened: as §1

SpAbp1-D1 = molecular target: SpAbp1-D1
Procedure, shortened: as §1

SpBbc1 = molecular target: SpBbc1
Procedure, shortened: as §1

SpBzz1-D1 = molecular target: SpBzz1-D1
Procedure, shortened: as §1

SpBzz1-D2 = molecular target: SpBzz1-D2
Procedure, shortened: as §1

SpCyk3 = molecular target: SpCyk3
Procedure, shortened: as §1

SpHof1 = molecular target: SpHof1
Procedure, shortened: as §1

SpHof1-2 = molecular target: SpHof1-2
Procedure, shortened: as §1

SpHof1-3 = molecular target: SpHof1-3
Procedure, shortened: as §1

SpHse1 = molecular target: SpHse1
Procedure, shortened: as §1

SpLsb1 = molecular target: SpLsb1
Procedure, shortened: as §1

SpLsb4 = molecular target: SpLsb4
Procedure, shortened: as §1

SpMyo1 = molecular target: SpMyo1
Procedure, shortened: as §1

SpNbp2 = molecular target: SpNbp2
Procedure, shortened: as §1

SpPex13 = molecular target: SpPex13
Procedure, shortened: as §1

SpRvs167 = molecular target: SpRvs167
Procedure, shortened: as §1

SpSla1-D1-D2 = molecular target: SpSla1-D1-D2
Procedure, shortened: as §1

SpSla1-D3 = molecular target: SpSla1-D3
Procedure, shortened: as §1

AgAbp1 = molecular target: AgAbp1
Procedure, shortened: as §1

AgBbc1 = molecular target: AgBbc1
Procedure, shortened: as §1

AgBem1-D1 = molecular target: AgBem1-D1
Procedure, shortened: as §1

AgBzz1-D1 = molecular target: AgBzz1-D1
Procedure, shortened: as §1

AgBzz1-D2 = molecular target: AgBzz1-D2
Procedure, shortened: as §1

AgCyk3 = molecular target: AgCyk3
Procedure, shortened: as §1

AgFus1 = molecular target: AgFus1
Procedure, shortened: as §1

AgHof1 = molecular target: AgHof1
Procedure, shortened: as §1

AgHse1 = molecular target: AgHse1
Procedure, shortened: as §1

AgLsb1 = molecular target: AgLsb1
Procedure, shortened: as §1

AgLsb4 = molecular target: AgLsb4
Procedure, shortened: as §1

AgMyo5 = molecular target: AgMyo5
Procedure, shortened: as §1

AgNbp2 = molecular target: AgNbp2
Procedure, shortened: as §1

AgRvs167 = molecular target: AgRvs167
Procedure, shortened: as §1

AgSho1 = molecular target: AgSho1
Procedure, shortened: as §1

AgSla1-D1-D2 = molecular target: AgSla1-D1-D2
Procedure, shortened: as §1

AgSla1-D3 = molecular target: AgSla1-D3
Procedure, shortened: as §1

CaAbp1-D1 = molecular target: CaAbp1-D1
Procedure, shortened: as §1

CaAbp1-D2 = molecular target: CaAbp1-D2
Procedure, shortened: as §1

CaBbc1 = molecular target: CaBbc1
Procedure, shortened: as §1

CaBem1-D1 = molecular target: CaBem1-D1
Procedure, shortened: as §1

CaBzz1-D1 = molecular target: CaBzz1-D1
Procedure, shortened: as §1

CaBzz1-D2 = molecular target: CaBzz1-D2
Procedure, shortened: as §1

CaCyk3 = molecular target: CaCyk3
Procedure, shortened: as §1

CaFus1 = molecular target: CaFus1
Procedure, shortened: as §1

CaHof1 = molecular target: CaHof1
Procedure, shortened: as §1

CaHse1 = molecular target: CaHse1
Procedure, shortened: as §1

CaLsb1 = molecular target: CaLsb1
Procedure, shortened: as §1

CaLsb4 = molecular target: CaLsb4
Procedure, shortened: as §1

CaMyo5 = molecular target: CaMyo5
Procedure, shortened: as §1

Binder: GERSRPLVISILSSA
- SPOT peptide array binding signal intensity (CaNbp2): 171
- SPOT peptide array binding signal intensity (CaRvs167): 45.8
- SPOT peptide array binding signal intensity (CaRvs167-3): 538
- SPOT peptide array binding signal intensity (CaSho1): 497
- SPOT peptide array binding signal intensity (CaSla1-D1-D2): 11
- SPOT peptide array binding signal intensity (CaSla1-D3): 170
- SPOT peptide array binding signal intensity (ScAbp1): 3
- SPOT peptide array binding signal intensity (ScBbc1): 4
- SPOT peptide array binding signal intensity (ScBem1-D1): 9
- SPOT peptide array binding signal intensity (ScBzz1-D1): 97
- SPOT peptide array binding signal intensity (ScBzz1-D2): 619
- SPOT peptide array binding signal intensity (ScCyk3): 121
- SPOT peptide array binding signal intensity (ScFus1): 3300
- SPOT peptide array binding signal intensity (ScHof1): ≤ 0
- SPOT peptide array binding signal intensity (ScHse1): 500
- SPOT peptide array binding signal intensity (ScLsb1): ≤ 0
- SPOT peptide array binding signal intensity (ScLsb2): ≤ 0
- SPOT peptide array binding signal intensity (ScLsb3): 6.5
- SPOT peptide array binding signal intensity (ScLsb4): 7
- SPOT peptide array binding signal intensity (ScMyo3): ≤ 0
- SPOT peptide array binding signal intensity (ScMyo5): 1
- SPOT peptide array binding signal intensity (ScNbp2): 71.5
- SPOT peptide array binding signal intensity (ScPex13): 19.8
- SPOT peptide array binding signal intensity (ScRvs167): 6
- SPOT peptide array binding signal intensity (ScSho1): 910
- SPOT peptide array binding signal intensity (ScSla1-D1-D2): 8
- SPOT peptide array binding signal intensity (ScSla1-D3): 22
- SPOT peptide array binding signal intensity (SpAbp1-D1): ≤ 0
- SPOT peptide array binding signal intensity (SpBbc1): 18
- SPOT peptide array binding signal intensity (SpBzz1-D1): 314
- SPOT peptide array binding signal intensity (SpBzz1-D2): 0.75
- SPOT peptide array binding signal intensity (SpCyk3): 26.5
- SPOT peptide array binding signal intensity (SpHof1): 146
- SPOT peptide array binding signal intensity (SpHof1-2): 12.2
- SPOT peptide array binding signal intensity (SpHof1-3): 113
- SPOT peptide array binding signal intensity (SpHse1): 482
- SPOT peptide array binding signal intensity (SpLsb1): ≤ 0
- SPOT peptide array binding signal intensity (SpLsb4): 9
- SPOT peptide array binding signal intensity (SpMyo1): 6
- SPOT peptide array binding signal intensity (SpNbp2): 146
- SPOT peptide array binding signal intensity (SpPex13): 28
- SPOT peptide array binding signal intensity (SpRvs167): 0.333
- SPOT peptide array binding signal intensity (SpSla1-D1-D2): ≤ 0
- SPOT peptide array binding signal intensity (SpSla1-D3): 11

Binder: NNFYRPLLRSVLVLL
- SPOT peptide array binding signal intensity (AgAbp1): ≤ 0
- SPOT peptide array binding signal intensity (AgBbc1): ≤ 0
- SPOT peptide array binding signal intensity (AgBem1-D1): 8
- SPOT peptide array binding signal intensity (AgBzz1-D1): 13
- SPOT peptide array binding signal intensity (AgBzz1-D2): 18
- SPOT peptide array binding signal intensity (AgCyk3): ≤ 0
- SPOT peptide array binding signal intensity (AgFus1): 246
- SPOT peptide array binding signal intensity (AgHof1): ≤ 0
- SPOT peptide array binding signal intensity (AgHse1): 722
- SPOT peptide array binding signal intensity (AgLsb1): 0.5
- SPOT peptide array binding signal intensity (AgLsb4): 10.5
- SPOT peptide array binding signal intensity (AgMyo5): ≤ 0
- SPOT peptide array binding signal intensity (AgNbp2): 6.5
- SPOT peptide array binding signal intensity (AgRvs167): 1
- SPOT peptide array binding signal intensity (AgSho1): 14.5
- SPOT peptide array binding signal intensity (AgSla1-D1-D2): 1
- SPOT peptide array binding signal intensity (AgSla1-D3): 2
- SPOT peptide array binding signal intensity (CaAbp1-D1): ≤ 0
- SPOT peptide array binding signal intensity (CaAbp1-D2): ≤ 0
- SPOT peptide array binding signal intensity (CaBbc1): ≤ 0
- SPOT peptide array binding signal intensity (CaBem1-D1): ≤ 0
- SPOT peptide array binding signal intensity (CaBzz1-D1): ≤ 0
- SPOT peptide array binding signal intensity (CaBzz1-D2): 1
- SPOT peptide array binding signal intensity (CaCyk3): ≤ 0
- SPOT peptide array binding signal intensity (CaFus1): 2730
- SPOT peptide array binding signal intensity (CaHof1): 0.75
- SPOT peptide array binding signal intensity (CaHse1): 21.8
- SPOT peptide array binding signal intensity (CaLsb1): ≤ 0
- SPOT peptide array binding signal intensity (CaLsb4): ≤ 0
- SPOT peptide array binding signal intensity (CaMyo5): ≤ 0
- SPOT peptide array binding signal intensity (CaNbp2): 72.5
- SPOT peptide array binding signal intensity (CaRvs167): 3
- SPOT peptide array binding signal intensity (CaRvs167-3): 1
- SPOT peptide array binding signal intensity (CaSho1): 80
- SPOT peptide array binding signal intensity (CaSla1-D1-D2): ≤ 0
- SPOT peptide array binding signal intensity (CaSla1-D3): ≤ 0
- SPOT peptide array binding signal intensity (ScAbp1): ≤ 0
- SPOT peptide array binding signal intensity (ScBbc1): 0.75
- SPOT peptide array binding signal intensity (ScBem1-D1): 4
- SPOT peptide array binding signal intensity (ScBzz1-D1): 19
- SPOT peptide array binding signal intensity (ScBzz1-D2): 6
- SPOT peptide array binding signal intensity (ScCyk3): 57.5
- SPOT peptide array binding signal intensity (ScFus1): 238
- SPOT peptide array binding signal intensity (ScHof1): 1
- SPOT peptide array binding signal intensity (ScHse1): 1040
- SPOT peptide array binding signal intensity (ScLsb1): 0.5
- SPOT peptide array binding signal intensity (ScLsb2): 1
- SPOT peptide array binding signal intensity (ScLsb3): 0.5
- SPOT peptide array binding signal intensity (ScLsb4): ≤ 0
- SPOT peptide array binding signal intensity (ScMyo3): ≤ 0
- SPOT peptide array binding signal intensity (ScMyo5): ≤ 0
- SPOT peptide array binding signal intensity (ScNbp2): 13
- SPOT peptide array binding signal intensity (ScPex13): 0.25
- SPOT peptide array binding signal intensity (ScRvs167): 2.33
- SPOT peptide array binding signal intensity (ScSho1): 350
- SPOT peptide array binding signal intensity (ScSla1-D1-D2): ≤ 0
- SPOT peptide array binding signal intensity (ScSla1-D3): 0.5
- SPOT peptide array binding signal intensity (SpAbp1-D1): ≤ 0
- SPOT peptide array binding signal intensity (SpBbc1): ≤ 0
- SPOT peptide array binding signal intensity (SpBzz1-D1): 8
